# From PubChem BioAssay
# PI4K2A block – blocks human PI4K2A kinase activity | Q9BTU6 | purified PI4K2A, ADP-Glo luminescence, 1 h; stronger effect = lower value | activity change, negative = inhibition, % at 76.9 µM | 420,000 tested, 0.13% active; in the data active = activity change below about -50%; inconclusive = mostly about -30% to -49%;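 also: -100% = wells without enzyme as full effect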
#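 Compounds are screened against recombinant PI4K2A using PI as substrate and ATP, the latter dispensed at 300 microM. Reactions run one hour at ambient temperature before ADP-Glo detection; full inhibition defined by wells lacking enzyme.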
# POLH inh – blocks human DNA polymerase eta activity | 390,000 tested, 1.2% active | Potency, µM (top dose mostly 114 µM), for inactives: at the highest dose activity change, negative = inhibition, actives largely listed as inhibitors | recombinant Pol eta, fluorescent DNA replication assay | Q9Y253; also: potency is read from the fitted curve at half-maximal effect; % is scaled to controls: 0 for no effect and ±100 for the full control effect
#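 Pol eta (10 nM) was preincubated with compounds for 15 min at room temperature, after which fluorescent replication substrate (50 nM final) was added to start the reaction. Fluorescence was read kinetically at 0 and 10 min.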
# Pol iota inh – DNA polymerase iota (human) inhibition | Q9UNA4 | Pol iota fluorescent replication assay, 10 min | Potency, µM (series often up to 115 µM), inactives show at the highest dose activity, negative = inhibition, actives largely listed as inhibitors | 390,000 tested, 1% active | AID 588590; also: potency is read from the fitted curve at half-maximal effect
#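 Pol iota at 10 nM preincubated 15 min with compounds at room temperature; reaction started with fluorescent substrate, 50 nM final. Fluorescence read kinetically at 0 and 10 min; buffer-only wells as negative control.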
# POLK inh – DNA polymerase kappa (human) inhibition. 400,000 tested, 0.53% active. purified Pol kappa, fluorescent DNA synthesis assay, 10 min. Potency, µM (doses to about 107 µM), without a hit: at the top dose activity, negative = inhibition, actives largely listed as inhibitors. Q9UBT6; also: potency is read from the fitted curve at half-maximal effect; % is scaled to controls: 0 for no effect and ±100 for the full control effect
# Target sequence (Q9UBT6 whole entry, looked up): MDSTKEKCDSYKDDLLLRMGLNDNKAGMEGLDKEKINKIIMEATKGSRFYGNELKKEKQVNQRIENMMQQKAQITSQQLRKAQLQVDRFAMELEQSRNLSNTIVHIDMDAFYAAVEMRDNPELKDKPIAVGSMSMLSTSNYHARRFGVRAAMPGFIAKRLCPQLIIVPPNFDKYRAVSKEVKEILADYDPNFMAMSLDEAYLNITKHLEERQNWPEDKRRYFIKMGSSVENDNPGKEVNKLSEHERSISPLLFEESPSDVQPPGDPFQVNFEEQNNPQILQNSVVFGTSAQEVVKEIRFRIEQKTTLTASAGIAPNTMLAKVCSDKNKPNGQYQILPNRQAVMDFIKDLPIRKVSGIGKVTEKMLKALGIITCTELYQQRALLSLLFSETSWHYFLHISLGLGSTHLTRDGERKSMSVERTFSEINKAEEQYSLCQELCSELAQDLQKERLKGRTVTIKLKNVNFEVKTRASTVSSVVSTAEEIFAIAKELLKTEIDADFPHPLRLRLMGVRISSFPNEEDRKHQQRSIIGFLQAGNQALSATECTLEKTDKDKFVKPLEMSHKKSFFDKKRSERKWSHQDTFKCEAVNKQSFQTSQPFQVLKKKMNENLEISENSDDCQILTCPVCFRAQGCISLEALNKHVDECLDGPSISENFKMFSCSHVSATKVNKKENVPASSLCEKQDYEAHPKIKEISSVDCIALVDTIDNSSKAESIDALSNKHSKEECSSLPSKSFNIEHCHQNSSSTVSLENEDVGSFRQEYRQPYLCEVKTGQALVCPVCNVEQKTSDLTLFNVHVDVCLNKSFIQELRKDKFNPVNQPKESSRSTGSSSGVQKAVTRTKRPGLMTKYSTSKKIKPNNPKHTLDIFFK
#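 Here, compound and 10 nM enzyme are combined for 15 min at room temperature; adding 50 nM substrate (final) starts DNA synthesis, tracked by fluorescence at 0 and 10 min against buffer-only wells.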
# PI5P4Ka inh – PI5P4K alpha (human) kinase inhibition. P48426. PI5P4Kalpha enzyme, ADP-Glo luminescence, 60 min; stronger effect = lower value. max response, %. 330,000 tested, 1.2% active; active = max response of -50% or lower; inconclusive = between -30% and -50%; inactive = -30% or higher; also: value at the top dose of about 77 µM; % is scaled to controls: 0 for no effect and ±100 for the full control effect
#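 Reactions run in 0.038 M HEPES pH 7.4, 0.28 mM EGTA, 0.1% CHAPS and 5% DMSO, with PI5P4Kalpha, substrate, compound and 5 microM ATP final, one hour at room temperature. Readout is ADP-Glo luminescence.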
# Pol beta inh – inhibitors of human DNA polymerase beta | 340,000 tested, 1.3% active | Pol beta primer extension/strand displacement, fluorescence kinetic | Potency, µM (highest dose often 114 µM), for the others: at the highest dose activity change, negative = inhibition, usual class: inhibitors | P06746; also: potency is read from the fitted curve at half-maximal effect; % is scaled to controls: 0 for no effect and ±100 for the full control effect
#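 Homogeneous kinetic assay of primer extension and strand displacement by 10 nM Pol beta, preincubated 15 min at room temperature with compound before 50 nM substrate (final) was added. Read at 0 and 10 min; four-parameter Hill fit.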
# * = called active by the depositor; ? = inconclusive; . = not tested or not shown; [ ] = another dose, or the depositor's remark. This is a sample that favours compounds with a hit; in the whole collection about 2.8% have one here. Unless noted, calls follow the shape of the dose curve; as a rule, active = well fitted inhibition curve with a large enough effect; inconclusive = small, poorly fitted or top-dose-only effect, or another doubt; inactive = no such curve, though single readings can be large or run the other way.
SMILES,PI4K2A block,POLH inh,Pol iota inh,POLK inh,PI5P4Ka inh,Pol beta inh
O=C(Nc1cccnc1)c1cc2c(ccc3ccccc32)o1,3,?,50µM*,?,-4,32µM*
CCN(CCC(=O)O)c1ccccc1,-13,1%,-4%,10%,2,6%
O=C(O)C1C2C=CC(C2)C1C(=O)NCCc1ccncc1 (stereo not drawn),1,?,-13%,-19%,-5,50µM*
CC1(C)C(=O)Nc2ccccc2N1C(=O)COC(=O)c1cccnc1,-4,?,28µM*,-30%,?,.
CC(C)c1nc2n(n1)C1(CCCCC1)[C@@H]1CCCC[C@@H]1N2,-1,-12%,16%,14%,.,1%
O=C1C[C@H](c2ccc(-c3ccccc3)cc2)N1S(=O)(=O)c1ccccc1[N+](=O)[O-],.,.,-19%,-12%,.,.
O=C(N/N=C\c1ccc(Sc2ccccn2)o1)c1cccc(F)c1,-2,-12%,2%,1%,.,0%
CC(C)ON(CC(=O)NO)S(=O)(=O)c1ccc(-c2ccccc2)cc1,.,.,.,6%[60.1 µM],.,.
O=C(CSc1nc2ccccc2c2nc3ccccc3n12)NCc1ccco1,-53*,?,?,?,-19,8.9µM*
Cc1noc(NS(=O)(=O)c2ccc(NC(=O)C(Cl)(Cl)Cl)cc2)c1C,0,-11%,11%,-8%,2,5%
CC(C)CCNC(=O)NC(=O)COC(=O)/C=C/c1cccc([N+](=O)[O-])c1,-4,-22%,190%,-3%,-1,8%
Cc1c(NC(=O)c2ccc3nsnc3c2)cccc1[N+](=O)[O-],1,2%,25µM*,?,-4,15%
COc1ccc(NC(=O)Nc2ccc([N+](=O)[O-])cc2)cn1,-9,?,?,-40%,-1,28µM*
Cc1[nH]c2ccccc2c1C1(O)C(=O)N(Cc2ccccc2)c2ccc(Br)cc21 (stereo not drawn),-4,-24%,2%,-8%,.,4%
ICC[n+]1csc2ccccc21,.,.,13%,5%,.,.
O=C(N=NC(=O)c1ccco1)c1ccc2c(O)n(N3C(=O)c4ccccc4C3=O)c(O)c2c1,-2,?,-13%,-15%,-8,45µM*
Cc1ccnc2c(O)cccc12,.,.,?,-26%,.,.
Cc1cc(C)cc(CSCC(=O)N/N=C/c2ccc(OCC(=O)NCc3ccco3)cc2)c1,-2,-22%,?,-13%,.,25µM*
Cc1ccccc1NC(=O)CCS(=O)(=O)c1ccc(Br)s1,0,?,?,?,-18,35µM*
Cc1cccc(Oc2cc([N+](=O)[O-])cc3c2C(=O)Nc2ccccc2O3)c1,-1,?,79µM*,-17%,?,?
N#Cc1c(N)nc(N)nc1Nc1ccc(Br)cc1,6,-18%,34%,-5%,-52*,-20%
CCN(CC)S(=O)(=O)c1ccc(N=Nc2c(N)[nH]c(=O)[nH]c2=O)cc1,5,-5%,-7%,-3%,-67*,15%
O=C(Cc1coc2cc3c(cc12)CCC3)OCc1cc(=O)n2c(n1)sc1ccccc12,-9,10µM*,?,89µM*,?,10µM*
CCN1C(=O)/C(=C/c2cn(-c3ccccc3)nc2-c2cccnc2)SC1=S,-5,-19%,-2%,3%,1,.
Cc1ccc(-c2nn3c(C)nnc3s2)cc1NC(=O)c1ccc(-c2cccc(Cl)c2)o1,-6,?,32µM*,-24%,-53*,7.1µM*
SMILES,PI4K2A block,POLH inh,Pol iota inh,POLK inh,PI5P4Ka inh,Pol beta inh
Cc1cccc(C)c1Nc1n[nH]c(=S)s1,-3,-11%,.,.,-73*,.
Fc1ccc(NC(=S)Nc2ccc3nccnc3c2)cc1,-10,-10%,76%,3%,-2,15%
CCOC(=O)C1=C(O)/C(=C\c2cccs2)N=C1C,-18,-16%,-9%,-1%,-3,11%
Oc1ccc(Nc2nc(N3CCCC3)c3ccccc3n2)cc1,-7,-4%,?,?,-22,45µM*
O=C1CCCC/C1=C\Nc1ccc(O)cc1,?,-3%,25µM*,-3%,.,-4%
CCOC(=O)c1c(C)[nH]c(C)c1S(=O)(=O)N(C)CC(=O)N1CCN(c2ccccc2OC)CC1,-4,0%,-3%,-4%,.,5%
CN(C)c1cc(NC(=O)CNC(C)(C)C)c(O)c2c1C[C@@H]1C[C@H]3[C@H](N(C)C)C(=O)C(C(N)=O)=C(O)[C@@]3(O)C(=O)C1=C2O,-8,.,.,.,.,.
CC[n+]1ccc(C[n+]2ccccc2)c2ccccc21,-14,1%,8%,-11%,-53*,18%
N#CC1C(=O)NC(=O)C(C#N)C12CCCc1sccc12 (stereo not drawn),0,-2%,.,.,?,.
O=C(Nc1cccc(-c2cc3ccccc3oc2=O)c1)c1ccc(Br)o1,0,?,?,-4%,-11,2%
Cc1cccc(OCCn2nnc3sc4c(c3c2=O)CCCC4)c1,0,.,?,-24%,.,20µM*
O=C(c1cscn1)N1CCC(Oc2cccnc2)CC1,1,.,.,.,.,.
CC(C)CNC(=O)OCc1cn(Cc2ccccc2C(F)(F)F)nn1,-5,.,.,.,.,.
CCCCCCCCc1nnc(NC(=O)c2ccco2)s1,-2,-12%,-3%,-7%,.,35µM*
COc1ccc(N=Cc2cc(Cc3ccccc3Cl)cc([N+](=O)[O-])c2O)cc1OC,-1,28µM*,?,-16%,?,1%
O=C(CSc1ccc(-c2ccco2)nn1)c1ccccc1,-1,-9%,50µM*,?,?,11µM*
O=C(O)C1C2C=CC(C2)C1C(=O)NCCc1ccccc1 (stereo not drawn),0,-15%,18%,-23%,.,-10%
Cc1coc2c(C)c3oc(=O)c(CCC(=O)NCCc4ccccc4)c(C)c3cc12,0,7%,2%,-3%,.,-3%
Nc1nc(=S)[nH]c2n[nH]nc12,.,.,40µM*,0%,.,.
O=C(O)/C=C1\NC(=O)c2ccccc21,-1,4%,-4%,-10%,-21,13%
Cc1ccc(S(=O)(=O)/N=C2\C=C(NS(=O)(=O)c3ccccc3)C(=O)c3ccccc32)c(C)c1,-20,-3%,?,-9%,-10,.
CCOc1ccc(/C=C/C(=O)c2c(O)cc(C)oc2=O)cc1,-29,-13%,?,-8%,-6,-5%
CC(=O)c1cc(-c2cccc(Cl)c2O)c(=O)n2c1CCC2,-2,.,.,.,.,.
CCOc1ccc(C(=O)N/N=C/c2cc([N+](=O)[O-])cs2)cc1,-15,33%,35µM*,-28%,2,14µM*
